Test [1] can be described thus: A CellTox Green Cytotoxicity Assay to monitor cytotoxicity in HepG2 cells - 32 hour (AID 1224883). Further: nearly all actives have a fitted effect of over 50% in size. Further: potency means the concentration at half of the fitted maximal effect. The note with it: CellTox Green fluorescence; series mostly up to 76.8 µM. A digest of the protocol:
(§1)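 Measurements at 0, 8, 16, 24, 32 and 40 h of treatment captured CellTox Green fluorescence in HepG2 cells that had been co-plated with reagent and preincubated 5 h at 37 C/5% CO2.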

Test [2] is described as follows: A CellTox Green Cytotoxicity Assay to monitor cytotoxicity in HEK293 cells - 8 hour (AID 1224884). Further: nearly all actives have a fitted effect of over 35% in size. Further: potency means the concentration at half of the fitted maximal effect. The note with it: CellTox Green fluorescence; series mostly up to 76.8 µM. A digest of the protocol:
(§2)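 Tox21 screen in HEK293: membrane-impermeant cyanine dye fluoresces on binding dead-cell DNA; compound pinned 5 h post-seeding, plates held at 37 C, signal read repeatedly through 40 h.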

The nature of test [3]: qHTS RealTime-Glo MT Cell Viability Assay in HEK293 cells - 24 hour (AID 1224886). Further: nearly all actives have a fitted effect of over 50% in size. Further: potency means the concentration at half of the fitted maximal effect. Conditions: RealTime-Glo luminescence; series mostly up to 76.8 µM. The gist of the method: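 HEK293 cells seeded with NanoLuc/prosubstrate reagent, rested 5 h at 37 C, then dosed and kept at 37 C up to 40 h. Nonlytic real-time luminescence from viable cells read at 0, 8, 16, 24, 32 and 40 h.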

Test [4] in a line: qHTS RealTime-Glo MT Cell Viability Assay in HEK293 cells - 8 hour (AID 1224887). Further: nearly all actives have a fitted effect of over 50% in size. Further: potency means the concentration at half of the fitted maximal effect. Conditions: RealTime-Glo luminescence; series mostly up to 76.8 µM. The gist of the method: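 HEK293 + NanoLuc + prosubstrate, 600 cells/well; 5 h, 37 C/5% CO2; compound 23 nL in DMSO by pintool; 37 C; luminescence read at 0, 8, 16, 24, 32 and 40 h time points.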
The nature of test [5]: A CellTox Green Cytotoxicity Assay to monitor cytotoxicity in HEK293 cells - 16 hour (AID 1224888). Further: nearly all actives have a fitted effect of over 35% in size. Further: potency means the concentration at half of the fitted maximal effect. Conditions: CellTox Green fluorescence; series mostly up to 76.8 µM. A digest of the protocol: as §2
Test [6] is described as follows: qHTS RealTime-Glo MT Cell Viability Assay in HepG2 cells - 0 hour (AID 1224889). Further: nearly all actives have a fitted effect of over 50% in size. Further: potency means the concentration at half of the fitted maximal effect. The note with it: RealTime-Glo luminescence; series mostly up to 76.8 µM. A digest of the protocol:
(§3)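 HepG2 cells (600/well) were dispensed with RealTime-Glo reagents, incubated 5 h at 37 °C, then treated with compounds in DMSO for up to 40 h. Nonlytic NanoLuc luminescence reflecting viable cells was read at each stated time point.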
In general terms: qHTS replaces the single test concentration by a dilution series.

A short description of test [7]: A CellTox Green Cytotoxicity Assay to monitor cytotoxicity in HepG2 cells - 8 hour (AID 1224890). Further: nearly all actives have a fitted effect of over 45% in size. Further: potency means the concentration at half of the fitted maximal effect. The note with it: CellTox Green fluorescence; series mostly up to 76.8 µM. A digest of the protocol: as §1
The nature of test [8]: qHTS assay to identify small molecule antagonists of the estrogen receptor alpha (ER-alpha) signaling pathway using the BG1 cell line in the presence of 0.1 nM 17-beta-estradiol - cell viability counter screen (AID 1259241). Further: nearly all actives have a fitted effect of over 40% in size. Further: potency means the concentration at half of the fitted maximal effect. Conditions: VM7Luc4E2 (BG1) viability, CellTiter-Fluor protease, 22 h, 0.1 nM estradiol agonist added; series mostly up to 92.4 µM. A digest of the protocol:
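CellTiter-Fluor read (30 min, 37C) on ER-alpha/ERE-luc VM7Luc4E2 cells; 22 hr compound treatment; agonist 0.1 nM E2 final; same-well multiplex.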

The nature of test [9]: qHTS assay to identify small molecule antagonists of the androgen receptor (AR) signaling pathway using the MDA cell line in the presence of 0.5 nM R1881 - cell viability counter screen (AID 1259242). Further: nearly all actives have a fitted effect of over 45% in size. Further: potency means the concentration at half of the fitted maximal effect. The note with it: MDA-kb2 viability, CellTiter-Fluor protease fluorescence, 16 h; series mostly up to 92.4 µM. The gist of the method:
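Concentration-response screen of compounds for toxicity in MDA-kb2 reporter cells: 16 hr at 37C with 0.5 nM R1881, endpoint live-cell protease fluorescence measured in the reporter wells.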

The nature of test [10]: qHTS RealTime-Glo MT Cell Viability Assay in HepG2 cells - 16 hour (AID 1224885). Further: nearly all actives have a fitted effect of over 50% in size. The note with it: RealTime-Glo luminescence; series mostly up to 76.8 µM. A digest of the protocol:
as §3

Several values for one entry are separate records, joined by “and”; a condition that tells them apart may be missing. Equal values may be shown once. Results filed as inconclusive are left out. Where a structure was tested more than once in an assay, its records may differ in their call. Activity calls are given as the source filed them. The call rests on the fitted dose curve; in most records, active means well fitted curve in the direction sought with a large enough effect in the repeat runs; inconclusive means weak or mixed curves; inactive means no such curve, though single readings can be large; an effect the other way counts as inactive or inconclusive.
On the % scale 0 is the no-effect control and ±100 the full control effect.

Turning to `O=c1c(C2CC(c3ccc(-c4ccc(Br)cc4)cc3)Cc3ccccc32)c(O)sc2ccccc12` (centres undefined), the Potency entry in test [1], in test [2], in [3], in test [4], in test [5] and in test [7] was “inactive” in each case. The Potency result in test [8] and in test [9] was “inactive” throughout. The Potency in [6] is 6.74 µM (active).
Take `S=C(SSC(=S)N1CCCCC1)N1CCCCC1`: the Potency in test [1] is 0.19 µM (active); in [3], 13.4 µM (active). The Potency entry in test [2], in test [5], in test [6] and in test [8] was “inactive” throughout.
On to `Cc1cc(C)cc(OP(=O)(Oc2cc(C)cc(C)c2)Oc2cc(C)cc(C)c2)c1`, for which the Potency entry in [1], in test [10], in test [3], in [4], in [5] and in [6] was “inactive” in each case. Further, the Potency result in test [7] and in test [8] was “inactive” in each case.
Turning to `COc1ccc(/C(=C/C(=O)N2CCOCC2)c2ccc(Cl)cc2)cc1OC`, the Potency entry in [1], in [2], in test [10], in test [5], in test [7] and in test [8] was “inactive” each time. The Potency result in [9] is “inactive”.
For the compound `O=C1NCN(c2ccccc2)C12CCN(CC1COc3ccccc3O1)CC2` (centres undefined), the Potency entry in test [1], in test [2], in test [5], in [6], in test [7] and in test [9] was “inactive” each time.
`CCCCCCCCCCCCCCCC[n+]1ccccc1`: the Potency in test [1] was 15.5 µM (active) [middle of 4 runs]; in test [2] it was 49 µM (active) [middle of 4 runs]; in test [3], 9.52 µM (active) [middle of 4 runs]; in [4] it was 45.7 µM (active) and 54.9 µM (active) and 54.2 µM (active); in test [5], 49 µM (active) [middle of 4 runs]; in test [9] it was 32 µM (active) and 24.3 µM (active) and 26.9 µM (active). The Potency entry in test [6] was “inactive”.
Consider `O=C(Nc1ccc2[nH]ccc2c1)c1cc2cc(F)ccc2n1Cc1cccc(F)c1`, for which the Potency entry in [1], in test [2], in test [3], in test [4], in test [5] and in test [6] was “inactive” throughout. Further, the Potency result in [8] was “inactive”.
Take `COc1cccc2c1C(=O)c1c(O)c3c(c(O)c1C2=O)C[C@@](O)(C(=O)CO)CC3OC1CC(N2CCOC(OC)C2)C(O)C(C)O1` (some centres undefined): the Potency in test [1] was 0.0425 µM (active); in test [3] it was 0.0535 µM (active); in [7] it was 21.3 µM (active); in [8], 13.3 µM (active). Moreover, the Potency result in test [2], in test [5] and in [6] was “inactive” in each case.
As for `CCOC(=O)C1(c2ccccc2)CCN(CCC(C#N)(c2ccccc2)c2ccccc2)CC1`, the Potency entry in test [1], in test [2], in test [3], in test [4], in test [5] and in test [6] was “inactive” throughout. Also, the Potency entry in test [7] and in test [8] was “inactive” throughout.
`O=C(Cl)c1ccc(Cl)cc1`: the Potency result in test [1], in test [2], in [10], in test [5], in test [7] and in [8] was “inactive” throughout. The Potency result in test [9] was “inactive”.
As to `C[C@@H](Oc1ccc(Cl)cc1Cl)C(=O)O`, the Potency entry in test [1], in [10], in test [3], in test [4], in test [5] and in [6] was “inactive” throughout. Moreover, the Potency entry in test [7], in [8] and in [9] was “inactive” each time.
For `COc1cc(C=O)cc2c1[C@H](COC(N)=O)[C@]1(OC(C)=O)ON2C[C@H]2[C@@H]1N2C(C)=O`, the Potency in test [1] was 0.0977 µM (active); in [3], 0.245 µM (active). Also, the Potency entry in test [2], in [4], in test [5], in test [6] and in test [7] was “inactive” in each case.
`ClC1=C(Cl)C2(Cl)C3C(Cl)C=CC3C1(Cl)C2(Cl)Cl` (centres undefined): the Potency was 54.9 µM (active) in test [1]; 55.2 µM (active) and 49 µM (active) in test [2]; 43.8 µM (active) and 49 µM (active) in test [3]; 43.8 µM (active) and 43.6 µM (active) in test [4]; 55.2 µM (active) and 49 µM (active) in test [5]. Besides, the Potency result in [6], in [8] and in test [9] was “inactive” in each case.
Consider `CC(=O)[O-].CC(=O)[O-].O.O.[Cd+2]`, for which the Potency in [1] is 27.2 µM (active). Besides, the Potency result in test [2], in [5], in test [6], in [7] and in [9] was “inactive” in each case.
Take `C=CC(=O)OCCCCOC(=O)C=C`: the Potency in test [1] was 43.6 µM (active); in [3] it was 34.7 µM (active). The Potency entry in [2], in [4], in test [5], in [6], in [7] and in [8] was “inactive” throughout.
For `CC(O)C#N` (centres undefined), the Potency result in [1], in test [10], in test [3], in [4], in test [5] and in test [6] was “inactive” in each case. The Potency entry in test [7], in test [8] and in test [9] was “inactive” each time.
`O=c1oc2ccccc2c(O)c1Cc1c(O)c2ccccc2oc1=O`: the Potency result in [1], in [2], in test [3], in [4], in [5] and in test [7] was “inactive” throughout. Also, the Potency entry in test [8] is “inactive”.
For `CCCCCCCCCCCCCCC(Br)C(=O)O` (centres undefined), in test [1], the Potency is 17.4 µM (active). The Potency result in [10], in [3], in test [4], in [5], in test [6] and in test [7] was “inactive” in each case. The Potency result in test [8] and in test [9] was “inactive” each time.
In the case of `ClC(Cl)=C(Cl)Cl`, the Potency result in test [1], in test [10], in test [3], in test [4], in [5] and in test [6] was “inactive” each time. Also, the Potency entry in test [7], in test [8] and in test [9] was “inactive” in each case.
In the case of `CC(C)OC(=O)C(O)(c1ccc(Cl)cc1)c1ccc(Cl)cc1`, the values for the Potency in test [1] and in test [3] were 27.5 µM (active) and 21.9 µM (active), respectively. Further, the Potency result in test [2], in test [6], in test [8] and in [9] was “inactive” in each case.
`O=[N+]([O-])c1ccc(Oc2ccc(C(F)(F)F)cc2[N+](=O)[O-])cc1`: the Potency result in [1], in test [2], in test [5], in [6], in test [7] and in [8] was “inactive” in each case. In addition, in test [9], the Potency entry is “inactive”. Also, the Potency in test [4] was 19.5 µM (active).
On to `Clc1ccc(-c2ccccc2)cc1`, for which the Potency entry in test [1], in test [10], in test [3], in test [4], in [5] and in test [6] was “inactive” in each case. Further, the Potency entry in test [7] and in test [8] was “inactive” each time.
Consider `CC(C)CC(C)(c1ccc(O)cc1)c1ccc(O)cc1`, for which the Potency in test [1] was 43.8 µM (active); in test [3] it was 43.8 µM (active); in test [4] it was 43.8 µM (active) and inactive; in [7] it was “inactive and 49 µM (active)”. Further, the Potency result in [6] and in [8] was “inactive” each time.
Take `CN(C)C1CSSSC1`: the Potency entry in test [1], in [10], in test [3], in test [5], in test [6] and in test [8] was “inactive” each time. Moreover, the Potency result in test [9] was “inactive”.

For the origin of these results see PubChem BioAssay (Tox21).
